The source of these data is ChEMBL document CHEMBL3988442, “University of Dundee, Small-Polar-MMV Screening Library” (2021).

Design in all cases: scale not given: direction of the effect not stated beside the values
In assay [1] the target is Protein translocase subunit SecA (Escherichia coli (strain K12)) (UniProt P10408). Put plainly: Assay to Identify E. coli SecA ATPase Inhibitors. It counts as functional. As to conditions: 30 µM.
The target in assay [2] is T1, Ubiquitin-activating enzyme e1, putative (Leishmania donovani (strain BPK282A1)) (UniProt E9BSI1).
T1 sequence (whole entry): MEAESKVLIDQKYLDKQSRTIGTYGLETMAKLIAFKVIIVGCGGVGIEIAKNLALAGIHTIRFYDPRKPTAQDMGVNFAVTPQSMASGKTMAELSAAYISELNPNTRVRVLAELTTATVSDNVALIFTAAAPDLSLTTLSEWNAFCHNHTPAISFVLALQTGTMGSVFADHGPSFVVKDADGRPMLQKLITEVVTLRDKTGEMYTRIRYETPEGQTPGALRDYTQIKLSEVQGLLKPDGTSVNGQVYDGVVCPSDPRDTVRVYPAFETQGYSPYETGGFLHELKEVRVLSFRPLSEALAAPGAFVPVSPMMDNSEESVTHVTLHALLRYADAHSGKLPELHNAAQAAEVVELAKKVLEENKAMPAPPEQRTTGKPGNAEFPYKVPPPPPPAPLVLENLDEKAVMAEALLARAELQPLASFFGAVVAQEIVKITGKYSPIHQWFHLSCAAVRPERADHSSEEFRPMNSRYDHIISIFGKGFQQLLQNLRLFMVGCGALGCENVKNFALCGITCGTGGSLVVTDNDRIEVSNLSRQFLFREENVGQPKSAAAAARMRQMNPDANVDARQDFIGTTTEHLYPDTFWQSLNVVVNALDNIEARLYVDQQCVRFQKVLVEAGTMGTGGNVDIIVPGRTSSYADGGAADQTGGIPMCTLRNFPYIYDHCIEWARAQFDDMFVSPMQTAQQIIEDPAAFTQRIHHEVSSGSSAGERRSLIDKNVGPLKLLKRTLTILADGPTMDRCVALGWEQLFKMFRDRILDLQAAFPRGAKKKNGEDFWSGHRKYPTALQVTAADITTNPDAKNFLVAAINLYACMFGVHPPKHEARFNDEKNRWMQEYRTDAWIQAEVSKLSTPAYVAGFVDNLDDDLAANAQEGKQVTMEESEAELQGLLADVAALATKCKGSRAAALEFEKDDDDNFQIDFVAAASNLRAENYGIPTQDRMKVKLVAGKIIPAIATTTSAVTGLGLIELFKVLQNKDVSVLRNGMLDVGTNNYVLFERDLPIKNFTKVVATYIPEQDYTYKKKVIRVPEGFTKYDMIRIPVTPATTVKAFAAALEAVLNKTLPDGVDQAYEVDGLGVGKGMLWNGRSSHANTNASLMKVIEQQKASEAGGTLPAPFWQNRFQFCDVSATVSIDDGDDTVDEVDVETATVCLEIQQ
Put plainly: Leishmania donovani Ubiquitin Activating Enzyme (LdE1). The assay is classed as functional. As to conditions: 30 µM.

Assay [3] has as its target Sialic acid-binding Ig-like lectin 9 (Homo sapiens) (UniProt Q9Y336). As to the kind of experiment: Hs-Siglec9 ALPHAscreen SOP 20170721. As to conditions: 10 µM. A general note: Alpha assays give light when donor and acceptor beads are brought close together.
Another assay relates to Trypanosoma cruzi. Put plainly: Trypanosoma cruzi phosphomannomutase and mannose-1-phosphate guanylyltransferase assay. It counts as functional. As to conditions: 10 µM.
The target of assay [4] is T2, Arginase-2, mitochondrial (Homo sapiens) (UniProt P78540).
T2 sequence (whole entry): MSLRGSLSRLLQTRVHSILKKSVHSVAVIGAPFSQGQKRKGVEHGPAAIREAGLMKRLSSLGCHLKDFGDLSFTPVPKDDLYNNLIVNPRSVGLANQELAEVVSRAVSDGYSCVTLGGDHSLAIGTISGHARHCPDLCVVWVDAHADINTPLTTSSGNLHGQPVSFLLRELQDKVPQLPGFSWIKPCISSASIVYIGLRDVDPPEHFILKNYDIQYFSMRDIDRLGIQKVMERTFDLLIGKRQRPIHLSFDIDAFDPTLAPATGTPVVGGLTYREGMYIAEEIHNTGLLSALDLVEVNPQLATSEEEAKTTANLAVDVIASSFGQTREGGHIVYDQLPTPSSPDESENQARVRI
As to the kind of experiment: in vitro enzyme assay to detect the production of urea directly proportional to the activity of Arginase II. Also: in the data most compounds retested in dose-response had high values. It counts as functional. As to conditions: 33.3 µM.

Assay [5] addresses T3, Proteasome subunit beta (Trypanosoma cruzi) (UniProt O96673).
T3 sequence (whole entry): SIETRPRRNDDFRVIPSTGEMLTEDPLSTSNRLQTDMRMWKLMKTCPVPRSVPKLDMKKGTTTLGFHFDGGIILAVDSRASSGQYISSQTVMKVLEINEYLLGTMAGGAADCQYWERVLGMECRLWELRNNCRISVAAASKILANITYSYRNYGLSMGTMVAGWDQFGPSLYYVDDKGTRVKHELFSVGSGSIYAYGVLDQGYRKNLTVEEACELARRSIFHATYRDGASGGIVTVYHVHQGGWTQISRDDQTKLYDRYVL
Put plainly: Trypanosoma cruzi proteasome chymotrypsin-like activity (TcProtChymo) assay. Also: in the data most compounds retested in dose-response had high values. The assay is classed as functional. As to conditions: 9.37 µM.

Another assay is filed under the species Homo sapiens. As to the kind of experiment: To identify inhibition of the IFN signalling (Jak-Stat) pathway via expression of an eGFP reporter gene under the control of an IFN-stimulated response element (ISRE) containing MxA promoter. It counts as functional. As to conditions: 30 µM. A general note: In a reporter assay the amount or activity of a reporter protein is the signal.

Assay [6] addresses T4, Tyrosyl-tRNA synthetase, putative (Trypanosoma cruzi (strain CL Brener)) (UniProt Q4DSP6).
T4 sequence (whole entry): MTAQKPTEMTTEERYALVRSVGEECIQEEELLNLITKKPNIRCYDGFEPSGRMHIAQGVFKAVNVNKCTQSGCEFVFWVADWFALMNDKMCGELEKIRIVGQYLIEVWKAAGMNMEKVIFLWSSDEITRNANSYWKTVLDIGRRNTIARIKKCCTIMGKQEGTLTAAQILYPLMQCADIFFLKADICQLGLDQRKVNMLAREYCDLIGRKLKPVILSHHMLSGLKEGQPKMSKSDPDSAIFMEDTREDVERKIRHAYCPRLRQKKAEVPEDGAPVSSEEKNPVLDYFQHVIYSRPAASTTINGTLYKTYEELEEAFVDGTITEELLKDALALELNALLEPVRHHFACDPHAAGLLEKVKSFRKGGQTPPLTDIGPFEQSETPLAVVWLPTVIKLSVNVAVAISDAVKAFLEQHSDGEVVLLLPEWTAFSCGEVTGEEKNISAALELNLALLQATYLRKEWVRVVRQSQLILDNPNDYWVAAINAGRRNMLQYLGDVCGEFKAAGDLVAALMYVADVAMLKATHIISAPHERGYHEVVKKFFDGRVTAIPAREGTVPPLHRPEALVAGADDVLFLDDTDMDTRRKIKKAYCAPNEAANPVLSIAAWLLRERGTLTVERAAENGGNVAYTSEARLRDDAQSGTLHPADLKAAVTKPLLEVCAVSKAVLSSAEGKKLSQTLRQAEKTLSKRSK
Put plainly: Trypanosoma cruzi tyrosyl tRNA synthetase (TcYRS) _High Tyrosine SOP. Also: in the data most compounds retested in dose-response had high values. It counts as functional. As to conditions: 30 µM.

The target of assay [7] is T4, Tyrosyl-tRNA synthetase, putative (Trypanosoma cruzi (strain CL Brener)). Put plainly: Trypanosoma cruzi tyrosyl tRNA synthetase (TcYRS) SOP. It counts as functional. As to conditions: 30 µM.
Assay [8] addresses Chromo domain-containing protein 1 (Saccharomyces cerevisiae (strain ATCC 204508 / S288c) (Baker's yeast)) (UniProt P32657). As to the kind of experiment: ScCHD-1 Enzyme Inhibition Assay. Also: in the data most compounds retested in dose-response had high values. As to conditions: 30 µM. It counts as functional.

For some assays here: Results with a measured potency or affinity are listed apart.

Chromo domain-containing protein 1 (Saccharomyces cerevisiae (strain ATCC 204508 / S288c) (Baker's yeast)), sequence (P32657 whole entry, the tested form may be a part): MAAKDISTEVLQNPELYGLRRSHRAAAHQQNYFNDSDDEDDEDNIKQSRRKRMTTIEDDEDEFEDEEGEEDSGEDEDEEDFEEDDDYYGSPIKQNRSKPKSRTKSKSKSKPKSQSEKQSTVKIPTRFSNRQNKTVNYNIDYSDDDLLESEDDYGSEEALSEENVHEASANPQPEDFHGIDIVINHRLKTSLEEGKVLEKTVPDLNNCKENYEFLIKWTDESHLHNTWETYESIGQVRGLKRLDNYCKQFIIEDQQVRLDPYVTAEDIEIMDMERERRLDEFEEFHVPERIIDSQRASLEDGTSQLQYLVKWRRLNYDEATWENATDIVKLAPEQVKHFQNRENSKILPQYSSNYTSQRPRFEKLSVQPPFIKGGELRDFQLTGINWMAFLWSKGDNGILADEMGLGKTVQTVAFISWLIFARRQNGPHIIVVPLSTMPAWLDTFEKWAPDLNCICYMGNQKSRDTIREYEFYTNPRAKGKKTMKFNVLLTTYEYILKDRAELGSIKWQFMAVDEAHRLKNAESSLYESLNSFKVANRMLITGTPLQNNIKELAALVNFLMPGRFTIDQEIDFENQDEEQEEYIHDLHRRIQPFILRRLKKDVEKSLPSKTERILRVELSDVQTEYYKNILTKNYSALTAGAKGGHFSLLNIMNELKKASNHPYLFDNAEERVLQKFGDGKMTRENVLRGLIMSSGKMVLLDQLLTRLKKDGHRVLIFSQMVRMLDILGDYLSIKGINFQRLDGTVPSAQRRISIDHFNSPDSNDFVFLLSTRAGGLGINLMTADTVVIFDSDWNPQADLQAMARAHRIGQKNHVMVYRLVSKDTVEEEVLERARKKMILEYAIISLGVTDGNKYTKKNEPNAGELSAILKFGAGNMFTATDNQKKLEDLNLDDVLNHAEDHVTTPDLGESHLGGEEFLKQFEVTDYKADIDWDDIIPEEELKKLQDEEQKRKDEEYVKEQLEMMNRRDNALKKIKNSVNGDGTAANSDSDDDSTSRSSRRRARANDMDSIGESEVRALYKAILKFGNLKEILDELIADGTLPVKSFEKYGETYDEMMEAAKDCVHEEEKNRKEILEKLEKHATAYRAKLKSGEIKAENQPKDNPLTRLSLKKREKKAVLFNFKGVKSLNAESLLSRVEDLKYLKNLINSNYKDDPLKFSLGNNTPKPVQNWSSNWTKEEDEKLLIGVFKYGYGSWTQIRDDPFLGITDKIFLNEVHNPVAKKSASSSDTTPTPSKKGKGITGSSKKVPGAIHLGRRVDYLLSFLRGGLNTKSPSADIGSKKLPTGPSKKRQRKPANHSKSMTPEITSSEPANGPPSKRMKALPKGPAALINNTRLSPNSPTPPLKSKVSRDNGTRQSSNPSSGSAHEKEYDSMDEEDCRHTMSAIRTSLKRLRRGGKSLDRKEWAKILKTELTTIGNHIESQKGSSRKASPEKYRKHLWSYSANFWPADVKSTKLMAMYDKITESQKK
Sialic acid-binding Ig-like lectin 9 (Homo sapiens), sequence (Q9Y336 whole entry): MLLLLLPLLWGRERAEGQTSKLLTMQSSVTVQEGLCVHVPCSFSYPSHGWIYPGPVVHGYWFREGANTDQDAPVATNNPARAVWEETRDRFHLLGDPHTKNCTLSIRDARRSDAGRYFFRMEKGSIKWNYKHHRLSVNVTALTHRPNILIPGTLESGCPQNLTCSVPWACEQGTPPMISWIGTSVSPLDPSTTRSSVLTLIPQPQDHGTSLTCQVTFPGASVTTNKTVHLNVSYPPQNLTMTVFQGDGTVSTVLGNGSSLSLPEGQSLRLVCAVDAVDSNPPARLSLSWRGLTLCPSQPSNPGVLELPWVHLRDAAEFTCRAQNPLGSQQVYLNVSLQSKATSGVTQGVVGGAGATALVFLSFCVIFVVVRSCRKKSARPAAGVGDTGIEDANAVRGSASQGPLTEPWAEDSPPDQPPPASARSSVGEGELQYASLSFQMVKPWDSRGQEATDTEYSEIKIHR
Protein translocase subunit SecA (Escherichia coli (strain K12)), sequence (P10408 whole entry): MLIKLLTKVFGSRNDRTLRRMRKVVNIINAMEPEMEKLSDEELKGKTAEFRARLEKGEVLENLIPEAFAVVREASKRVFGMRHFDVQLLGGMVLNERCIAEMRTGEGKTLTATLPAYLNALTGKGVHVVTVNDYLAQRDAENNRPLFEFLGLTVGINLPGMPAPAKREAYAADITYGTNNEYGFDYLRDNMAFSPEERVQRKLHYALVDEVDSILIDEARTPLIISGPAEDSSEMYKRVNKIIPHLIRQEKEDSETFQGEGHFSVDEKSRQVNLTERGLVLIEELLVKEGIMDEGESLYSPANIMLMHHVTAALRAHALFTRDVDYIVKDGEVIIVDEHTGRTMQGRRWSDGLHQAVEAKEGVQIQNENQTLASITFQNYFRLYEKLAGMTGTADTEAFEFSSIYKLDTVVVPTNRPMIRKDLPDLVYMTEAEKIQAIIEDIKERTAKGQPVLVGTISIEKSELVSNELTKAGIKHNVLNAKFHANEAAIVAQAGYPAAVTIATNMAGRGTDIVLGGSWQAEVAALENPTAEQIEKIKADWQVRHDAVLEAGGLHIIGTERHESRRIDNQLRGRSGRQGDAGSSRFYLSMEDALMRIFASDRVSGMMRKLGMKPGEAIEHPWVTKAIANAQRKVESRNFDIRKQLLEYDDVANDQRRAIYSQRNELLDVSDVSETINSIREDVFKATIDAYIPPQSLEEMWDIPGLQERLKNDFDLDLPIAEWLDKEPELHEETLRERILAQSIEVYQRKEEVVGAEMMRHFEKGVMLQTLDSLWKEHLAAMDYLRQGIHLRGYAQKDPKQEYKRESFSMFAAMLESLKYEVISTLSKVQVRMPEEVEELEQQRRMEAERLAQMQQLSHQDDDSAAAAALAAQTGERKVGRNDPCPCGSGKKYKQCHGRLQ

As for `Cc1cn[nH]c1C1CCCCN1C(=O)CCN1CCCCCC1` (stereo not given), the Percent Effect in assay [1] is 0.428%; in assay [2], 4%; in [3] it was -1.68%; in the assay on Trypanosoma cruzi, -7.89%; in [4], 1.77%; in assay [5], 10%. For the same molecule, the Percent Effect in the assay listed under Homo sapiens was 10.3%; in assay [6] it was 2.12%; in assay [7], 5%; in assay [8], -25%.

As for `CC(C)c1cc(NC(=O)CN2CCC(N3CCCCC3)CC2)on1`, the Percent Effect in [1] is -2.28%; in assay [2], 20.8%; in [3] it was 11.8%; with Trypanosoma cruzi, 6.53%; in assay [4], -1.43%; in assay [5] it was 9.3%. The Percent Effect in the assay listed under Homo sapiens was -6.15%; in assay [6], 11.8%; in [7], 32.9%; in assay [8], -5.62%.

Take `CC(C)Oc1ncccc1CNC(=O)c1ccco1`: the Percent Effect in [1] is -4.42%; in assay [2], 16%; in assay [3] it was 0.422%; in the assay on Trypanosoma cruzi, 0.402%; in [4], 5.32%; in assay [5] it was 13.5%. Also, the Percent Effect in the assay listed under Homo sapiens is 7.02%; in [6] it was 5.79%; in assay [7], 17.9%; in assay [8] it was -8.28%.

As to `COc1cccc(-n2nnc(C(=O)N3CCN(C)CC3C)c2C)c1` (stereo not given), the Percent Effect is 1.69% in assay [1]; 25.6% in [2]; -23.9% in [3]; 6.1% with Trypanosoma cruzi; -2.46% in assay [4]; 13.4% in assay [5]. Also, the Percent Effect amounted to 27.9% in the assay filed under Homo sapiens, 3.35% in [6], 22.9% in assay [7] and 12.3% in assay [8].

With `Cc1ncc(-c2ccnc(N3CCCCCC3)n2)c(-c2cccnc2)n1`, the Percent Effect in assay [1] is -0.407%; in assay [2] it was 10.7%; in [3], 0.168%; in the assay on Trypanosoma cruzi, -8.03%; in assay [4] it was 3.1%; in assay [5], 8.74%. The Percent Effect in the assay filed under Homo sapiens was 21.1%; in assay [6], 1.58%; in [7], 12.8%; in [8] it was -11.6%.

For `CC(=O)N1[C@@H](C(=O)NCC2CC2)C[C@@H]2CN(Cc3ccco3)C[C@@H]21`, the Percent Effect in assay [1] was -0.254%; in assay [2], 22.1%; in assay [3] it was -5.46%; in the assay on Trypanosoma cruzi, -0.938%; in assay [4], 3.2%; in assay [5] it was 12.1%. Besides, the Percent Effect in the assay listed under Homo sapiens was 9.99%; in assay [6] it was 3.87%; in [7], 7.5%; in assay [8], -7.56%.

Consider `CC(C)CNc1nc(C(=O)/N=c2\[nH]nc(C(C)(C)C)s2)cs1`, for which the Percent Effect in assay [1] is 2.26%; in assay [2], 8.11%; in [3], -0.928%; in the assay with Trypanosoma cruzi, -8.83%; in assay [4] it was 1.75%; in assay [5] it was 12.3%. In addition, the Percent Effect stood at 19.4% in the assay filed under Homo sapiens, 5.85% in [6], 17.1% in assay [7] and 1.47% in [8].

As to `O=C1CC(c2ccccc2)C2(CCN(Cc3ccccn3)CC2)N1` (stereo not given), the Percent Effect in [1] is 0.295%; in [2], 22.1%; in assay [3], -3.53%; in the assay with Trypanosoma cruzi, -5.25%; in assay [4], 3.2%; in assay [5], 8.33%. In addition, the Percent Effect in the assay filed under Homo sapiens was 18.5%; in assay [6], 7.73%; in assay [7], 15%; in assay [8], -9.1%.
